In the library only some 3.5% were active in any assay of this set; here they are far more common.
GDH-TPI counter = GDH-TPI coupled enzyme inhibition counter-screen. 1.2% of 360,000 active. GDH-TPI coupled enzyme counterscreen, NADH absorbance. inhibition, % at 4.8 µM; in the data active = inhibition above about 30%;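 note: 0% = DMSO wells and 100% = wells lacking the enzyme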
Rv3671c inh = inhibitors of M. tuberculosis serine protease Rv3671c. inhibition, % at 5.96 µM. 0.048% of 320,000 active; in the data active = inhibition above about 38%;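 note: extracellular domain of Rv3671c used as enzyme; 0% = enzyme with DMSO and 100% = no enzyme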
Mtb UGM inh = Mtb UDP-galactopyranose mutase inhibition. P9WIQ1. purified UGM, fluorescence polarization probe displacement. inhibition, % at 10 µM. 0.06% of 320,000 active. AID 504406; in the data active = inhibition above about 10%, passing the limit was not always enough
Target sequence (P9WIQ1 whole entry, looked up): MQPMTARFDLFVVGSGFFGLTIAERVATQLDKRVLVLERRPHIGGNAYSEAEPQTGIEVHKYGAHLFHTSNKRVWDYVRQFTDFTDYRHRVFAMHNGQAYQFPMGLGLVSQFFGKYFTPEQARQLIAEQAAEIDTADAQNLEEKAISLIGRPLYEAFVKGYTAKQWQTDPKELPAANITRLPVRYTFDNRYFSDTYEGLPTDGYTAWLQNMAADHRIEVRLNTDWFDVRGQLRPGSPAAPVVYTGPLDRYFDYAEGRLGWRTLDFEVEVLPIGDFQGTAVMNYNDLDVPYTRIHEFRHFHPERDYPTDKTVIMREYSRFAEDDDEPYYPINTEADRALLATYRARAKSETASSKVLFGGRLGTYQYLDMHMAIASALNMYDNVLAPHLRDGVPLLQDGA
Mtb FBA inh = inhibits M. tuberculosis FBA enzyme | P9WQA3 | inhibition, % at 1 µM | AID 588726 | 2.3% of 360,000 active | purified M. tuberculosis FBA, fluorescence read-out; in the data active = inhibition above about 27%;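 note: 0% = vehicle and 100% = reference inhibitor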
Active calls of the source: *; · = no result shown; + = active, no number.

SMILES	GDH-TPI counter	Rv3671c inh	Mtb UGM inh	Mtb FBA inh
O=C(N/N=C\c1ccc(COc2ccc([N+](=O)[O-])cc2)o1)c1cccc(Cl)c1	29.4	-14.9	-0.5	2.2
COc1cc(/C=N/NC(=O)c2cccnc2)cc(Br)c1O	44.2*	-3.4	0.7	1.9
O=C(CC(SCCO)c1ccc([N+](=O)[O-])cc1)c1ccco1 (centres undefined)	31.0*	-2.1	-3.2	0.6
CCOC(=O)N1CCC(Nc2c(-c3ccc(C)c(C)c3)c(=O)c2=O)CC1	33.0*	3.5	-1.3	-7.5
O=C(/C=C\Nc1ccc(S(=O)(=O)Nc2ncccn2)cc1)c1cccc2ccccc12	55.5*	0.2	-4.5	3.8
COc1ccc2nc(Cl)cc(Cl)c2c1	-7.7	4.7	-0.1	0.2
CCSc1nnc(SCC(=O)NC2CCCCC2)s1	9.9	0.0	-0.7	-0.7
CCC1(C)Cc2ccccc2-c2nc(NCCO)[nH]c(=O)c21 (centres undefined)	16.3	1.2	3.5	170.6*
Cc1c(/C=N/Nc2ccc(F)cc2)c(O)n(C)c(=O)c1C#N	33.2*	-2.3	0.3	-5.9
CN(C)c1ccc(C(O)Cc2nc3ccccc3n2C)cc1 (centres undefined)	-0.8	-4.0	0.2	-3.2
CNc1cnc(-c2cccc(C(=O)N3CCOCC3)c2)cn1	15.0	·	·	134.8*
Cc1cc(C)c(NC(=O)CS(=O)CC(=O)Nc2ccc(F)cc2F)c(C)c1 (centres undefined)	7.2	-0.3	3.5	1.2
Cc1cc(C(=O)N/N=C/c2cccc([N+](=O)[O-])c2O)n[nH]1	-0.7	2.6	0.1	-5.0
CSc1nncn1/N=C/c1ccc2c(c1)OCO2	35.1*	-9.4	0.0	0.6
CC1(c2ccccc2)NC(=O)N(CC(=O)Nc2ccc(S(=O)(=O)NC3=NCCCCC3)cc2)C1=O (centres undefined)	1.0	·	·	6.5
O=C(CN1C(=O)c2ccccc2C1=O)N1CCCCC1	9.7	-1.6	-2.4	-0.5
CN(C)/C=N/c1nc2nccc(-c3cccs3)n2n1	27.9	1.3	0.6	188.0*
Cc1nc2ccc(-c3nc4ccc(N)cc4[nH]3)cc2[nH]1	3.8	16.2	0.9	+
Cc1cc(OCc2ccccc2)ccc1/C(O)=C1/C(=O)C(=O)N(Cc2cccnc2)C1c1ccncc1 (centres undefined)	37.6*	-2.0	-0.7	1.7
CCN(c1ccc(C)cc1)S(=O)(=O)c1nnc(NC(=O)c2ccco2)s1	40.9*	-5.4	-1.9	4.6
O=C(Nc1cc(Cl)cc(Cl)c1)c1coc(=O)c(Br)c1	32.4*	5.4	-1.2	136.5*
CCOC(=O)c1c(C)oc2ccc(OCC(N)=O)cc12	3.3	4.6	-0.6	-0.7
O=C(CSc1nc(-c2ccco2)cc(C(F)(F)F)n1)NCCCN1CCOCC1	15.2	-5.2	1.2	2.1
COc1ccc(Nc2c(-c3ccco3)nc3ccc(C)cn23)cc1	22.1	4.8	0.6	18.3
O=C(N/N=C/c1ccc(Br)o1)/C(=C/c1ccc([N+](=O)[O-])cc1)NC(=O)c1ccccc1	46.5*	5.5	1.5	2.8
SMILES	GDH-TPI counter	Rv3671c inh	Mtb UGM inh	Mtb FBA inh
C#CCSc1nnc(-c2sc(-c3ccccc3)nc2C)n1C	7.0	-4.3	-0.3	35.6*
CC(C)CCN1CCNC(=O)C1CC(=O)N(C)CCCN1CCOCC1 (centres undefined)	0.0	3.6	1.2	-0.9
O=C(CSc1nnc(Nc2ccccc2)s1)NCC1CCCO1 (centres undefined)	0.0	8.6	-0.9	0.1
Cn1c2ccsc2c2ncn(Cc3ccccc3F)c(=O)c21	7.3	-0.5	1.6	+
C=CCn1c(O)c(/C=N/N2CCCCC2c2cccnc2)c(=O)[nH]c1=S (centres undefined)	31.0*	-6.8	2.0	-1.6
c1ccn2c(c1)nc1c2nc2ccccn21	16.8	-3.9	0.6	+
Cc1cc2oc(=O)cc(COC(=O)c3n[nH]c4ccccc34)c2cc1C	6.8	-8.0	2.5	6.7
C=CCc1cccc2cc(C(=O)NC(C)(C)C)c(=O)oc12	2.9	1.8	0.0	0.0
COc1cc(/C=N/NC2=NS(=O)(=O)c3ccccc32)ccc1OC(C)=O	34.0*	7.3	-0.3	2.9
COc1ccc2c(CN3CCN(C(C)=O)CC3)cc(=O)oc2c1	·	·	·	3.5
CCCCN(CC)C(=O)Cn1ncc2c3ccccc3n(CCC)c2c1=O	4.3	·	-3.6	10.3
CCc1cc(=O)oc2c3c(cc(OCC(=O)NCc4ccncc4)c12)OC(C)(C)CC3	15.7	6.7	-0.8	+
Cc1ccc(C)c(-c2nc3ccc(N)cc3[nH]2)c1	-1.9	-16.7	-0.3	189.5*
Fc1ccc(Oc2ncccn2)c(F)c1	-0.6	-0.4	-0.8	1.5
Cc1cccc(C)c1-n1cccc1/C=C1/C(=N)N2C(=NC1=O)SN=C2S(C)(=O)=O	32.3*	-24.6	2.0	-4.4
COc1cc(OC)cc(OC(=O)C2CCN(C(=O)c3ccc(Cl)cc3)CC2)c1	-0.5	0.8	-1.1	2.5
COC(=O)c1ccccc1NC(=O)CN1C(=O)c2ccccc2C1=O	10.3	2.0	-2.1	2.4
NC(=O)CN1C(=O)C(O)(CC(=O)/C=C\C=C\c2ccccc2)c2ccccc21 (centres undefined)	33.6*	-14.6	·	0.2
CCOC(=O)N1CCc2c(sc(N)c2C#N)C1	·	0.3	-1.7	·
COc1ccc(/C=C(\NC(=O)c2ccc(OC)cc2)C(=O)NC(CCSC)C(=O)O)cc1 (centres undefined)	6.8	-0.5	4.2	2.4
Cc1ccc(C)c(/C(O)=C2\C(=O)C(=O)N(CCCN3CCOCC3)C2c2cccnc2)c1 (centres undefined)	53.5*	·	·	-2.5
Cc1cccn2c(=O)c3cc(C(=O)NCc4cccnc4)c(=N)n(CC4CCCO4)c3nc12 (centres undefined)	5.8	1.2	3.1	+
CCN(CC)c1ccc(/C=N/n2nnnc2N)c(O)c1	37.8*	6.9	1.1	1.1
CCOc1ccc(OCC(=O)N2CCC3(CC2)CC(=O)c2ccccc2O3)cc1	8.3	5.3	-1.8	7.4
COc1ccc(/C=C(/C(=O)c2ccc(Cl)cc2Cl)n2cncn2)cc1	31.9*	4.0	1.4	-4.1
SMILES	GDH-TPI counter	Rv3671c inh	Mtb UGM inh	Mtb FBA inh
O=C(Nc1nc2ccc(F)cc2s1)c1cccs1	40.2*	0.8	-1.9	3.2
COc1cc(/C=N/N2C(=O)C3C4c5ccccc5C(c5ccccc54)C3C2=O)ccc1O (centres undefined)	34.1*	-37.2	2.5	0.6
CCc1cc(=O)oc2cc(OC(C)=O)cc(OC(C)=O)c12	22.9	2.7	1.5	+
CCN(CC)C(=O)COc1ccc2oc(-c3ccco3)cc(=O)c2c1	24.8	-14.7	0.8	134.3*
O=C(Cn1c2c(c(-c3ccccc3Cl)cc1=O)CCC2)NCCCN1CCOCC1	30.9*	-1.6	-0.4	14.9
CCC1CCCCN1C(=O)CSc1nc2ncccc2[nH]1 (centres undefined)	5.2	0.8	-2.1	2.0
CCCCN(C(=O)c1ccccc1OCc1ccc(F)cc1)c1c(N)n(CC(C)C)c(=O)[nH]c1=O	13.4	1.8	-2.1	4.3
COc1cccc(O)c1CN1CCC(n2nccc2NC(=O)c2ccc3c(c2)OCO3)CC1	-2.0	-0.6	-1.0	0.9
